This is part of a sample that, as a whole, favours compounds with a hit. Of some 83,000 tested, about 20% had one in any assay.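 For each line, cells grew in 96-well plates with the test compound present at a single concentration for 48 hours.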 Unmarked numbers belong to inactive results. Active and inactive are the calls of the source. The calls were made as follows: active = growth percent below 10; inactive = the rest.

This assay has as its system MDA-MB-468 breast. Put plainly: NCI-60 one-dose screen, 48 h (100 = growth as untreated, 0 = no growth, -100 = all killed). Particulars: 10 µM unless noted.
With `CCCCN(CCCC)CCCn1c(=O)c2sc3ncccc3c2n2nnc(-c3ccccc3)c12`, the growth is 109%.

For `COc1cc(C(=O)/C=C/c2cc(C(=O)c3cc(OC)c(OC)c(OC)c3)ccc2OC)ccc1N`, the growth is -44.7% (active).

Consider `C=C(C)[C@@H]1CC[C@]2(C(=O)NCC#CCN3CCN(C)CC3)CC[C@]3(C)[C@H](CC[C@@H]4[C@@](C)(CCC#N)[C@H](C(=C)C)CC[C@]43C)[C@@H]12`, for which the growth was 18.7%.

Take `COc1cc(C2CC(=O)Nc3n[nH]c(-c4ccccc4)c32)cc(OC)c1OC` (stereo not given): the growth is 38.5%.

On to `CCCCN1CCCC[C@@H]1C(=O)N[C@H](C(=O)N(C)[C@H](CCc1nc(C(=O)N[C@@H](Cc2ccccc2)C[C@H](C)C(=O)OC)cs1)C(C)C)C(C)C`, for which the growth was 22.3%.

Regarding `Cc1cc(N(CCCNc2ccnc3cc(Cl)ccc23)Cc2ccc3c(c2)OCO3)nc(N2CCCCC2)n1`, the growth is -45.2% (active).

For the compound `COc1ccc(C(=O)c2cc3c(N)c(C(=O)Nc4cccc(Br)c4C)sc3nc2C)cc1`, the growth was -1.96% (active).

For `Cc1ccc(C(=O)c2ccccc2)c(C)c1`, the growth was 111%.

Turning to `CCNc1nnc(COc2ccc(CNC(=O)CCCC/C=C/C(C)C)cc2OC)o1`, the growth was 104%.

In the case of `COC(=O)C(Cc1ccccc1)n1cc(COc2nc(Cl)nc(Nc3ccc(Cl)cc3)n2)nn1` (stereo not given), the growth is 69.1%.

Turning to `Nc1nc(N)c2c(n1)NC(c1ccc(F)cc1)CC(c1ccc(Nc3nc(NCCO)nc(Nc4ccc(Cl)cc4)n3)cc1)=N2` (stereo not given), the growth is -68.5% (active).

For `CCN(CC)CCN1C(=O)c2c(c(C)c3c(oc4cc(OC)ccc43)c2C)C1=O`, the growth was 114%.

Regarding `CC1(C)CC[C@]2(CO)CC[C@]3(C)[C@H](CC[C@@H]4[C@@]5(C)CCCNC(C)(C)[C@@H]5CC[C@]43C)[C@H]2[C@H]1O`, the growth is 71.3%.

With `FCc1ncc(-c2ccc(C(F)(F)F)cc2)c(NC2CCCCCC2)n1`, the growth is 24.8% [100 µM].

On to `C=CCn1c(SCC(=O)Nc2ccc(C(=O)/C=C/c3cc(OC)c(OC)c(OC)c3)cc2)nnc1-c1ccccc1`, for which the growth was 82%.

In the case of `CCN1CCN(CCCN(C[C@H]2Cc3ccccc3CN2)[C@H]2CCCc3cccnc32)CC1`, the growth was 87.1%.

On to `Cc1cc2c(c(C)c1Cl)C(=O)/C(=C/c1ccco1)O2`, for which the growth was -2.58% (active).

As to `O=c1cc(Cl)[nH]c(=O)[nH]1`, the growth is 101%.

For `O=C(NNc1nc2cc(F)ccc2n2c(CN3CC4(COC4)C3)ccc12)c1cnccn1`, the growth is -16.1% (active).

For the compound `COC1=CC(c2ccc[nH]2)=N/C1=C\c1[nH]c(C)c(C(=O)CCCCC(=O)Nc2ccccc2)c1C`, the growth is -10.7% (active).

For `CCOC(=O)c1ccccc1-c1c2ccc(=[N+](C)C)cc-2oc2cc(N(C)C)ccc12`, the growth was -17.9% (active).

Consider `O=C(CC(SCc1ccccc1)c1ccccc1)c1ccccc1` (stereo not given), for which the growth is 84.9%.

For `Cc1[nH]c(-c2nc3ccccc3[nH]2)c(C)c1C(=O)N1CCc2sccc2C1`, the growth was 70.2%.

As for `Cn1c(=O)c2[nH]c(CCCCC(=O)O)nc2n(C)c1=O`, the growth is 121%.

`COc1ccc(-c2nc3sccn3c2-c2ccnc(NCCCNS(=O)(=O)c3ccc(F)cc3)n2)cc1`: the growth was 6.78% (active).

`COC(=O)c1nc(-c2ccc(C)cc2)oc1S(=O)(=O)c1cccc(OC)c1`: the growth is 71.7%.

As to `O=c1ssc(Cl)c1-c1ccccc1`, the growth was 97.3%.

As to `COc1ccc(S(=O)(=O)n2cc(C3OC(c4cc(OC)c(OC)c(OC)c4)=NN3C(C)=O)c3ccccc32)cc1OC` (stereo not given), the growth is 105%.

On to `C=CCNc1ccccc1`, for which the growth was 108%.

Take `COc1c(O)cc2c(c1CC=C(C)C)OC(=O)c1c(cc(O)c(CC=C(C)C)c1O)O2`: the growth was 27.9%.

As to `Cn1c(SCC(=O)c2ccc(Br)cc2)nc2ccccc2c1=O`, the growth is 89.9%.

Consider `COc1ccc2nc3ccccc3c(NCCNCCO)c2c1`, for which the growth was -72.9% (active).

Consider `CC[C@]12C=CCN3CC[C@@]4(c5ccc(OC)cc5N(C)[C@H]4[C@@](O)(C(=O)OC)[C@@H]1OC(=O)CCC(=O)O[C@H]1CC[C@H]4[C@@H]5CC[C@H]6CC(=O)CC[C@]6(C)[C@H]5CC[C@]14C)[C@@H]32`, for which the growth was 24.8%.

For `S=c1[nH]c2cc(Cl)ccc2o1`, the growth is 99%.

`O=C1Nc2ccccc2/C1=C\c1ccccc1O`: the growth is 67.4%.

Regarding `O=S(=O)(O)c1cc(O)c2c(N=Cc3ccccc3O)c(S(=O)(=O)O)ccc2c1`, the growth was 101%.

With `COc1cccc(C(=O)NCCCNc2cc(-c3cn(-c4ccccc4)nc3-c3cccc(OC)c3)ccn2)c1`, the growth is 29.1%.

`COc1ccc(C(=O)c2cc3c(N)c(C(=O)Nc4ccc(Cl)cc4)sc3nc2C)cc1`: the growth is 76.7%.

`Cc1nn(CCO)c(C)c1N=[N+]([O-])c1c(C)nn(CCO)c1C`: the growth was -59% (active).

In the case of `CCSC1=NC2C(N(CC)C(=O)N2CC)N1/N=C/C=C/c1ccccc1[N+](=O)[O-]` (stereo not given), the growth is -0.585% (active).

(Values after PubChem BioAssay (NCI).)
